Screening data from PubChem BioAssay.
A selection: hits, their analogues and other compounds. The true share with any hit is near 3.1%.
DRD3 agonist: qHTS of D3 Dopamine Receptor Agonist: qHTS; D(3) dopamine receptor (Homo sapiens), P35462; D3R DiscoveRx beta-arrestin cells, luminescence, 90 min; max activation, %; 410,000 tested, 0.58% active; AID 652048, 2013; in the data active = max activation above about 30%
Target sequence (P35462 whole entry, looked up): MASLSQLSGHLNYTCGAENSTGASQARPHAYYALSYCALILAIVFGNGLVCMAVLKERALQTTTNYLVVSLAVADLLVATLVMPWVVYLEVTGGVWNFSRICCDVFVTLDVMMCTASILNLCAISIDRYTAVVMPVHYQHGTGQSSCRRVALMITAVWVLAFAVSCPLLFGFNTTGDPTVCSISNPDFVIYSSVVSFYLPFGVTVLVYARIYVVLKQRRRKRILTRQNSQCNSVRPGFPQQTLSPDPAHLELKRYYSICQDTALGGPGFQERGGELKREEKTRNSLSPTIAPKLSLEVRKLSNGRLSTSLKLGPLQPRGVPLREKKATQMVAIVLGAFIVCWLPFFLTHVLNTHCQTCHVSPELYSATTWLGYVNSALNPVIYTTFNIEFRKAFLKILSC
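Agonist-mode cell screen: cells plated at 1500/well and incubated overnight at 37 °C, then exposed to library compounds for 90 min at 37 °C. Detection reagent was added for 30–60 min at room temperature, and luminescence was read.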
RGS4 inhibitor: Inhibitors of Regulator of G Protein Signaling (RGS) 4: qHTS; Potency, µM (titrated, usually from 114 µM), most hits filed as inhibitors; Regulator of G-protein signaling 4 (Homo sapiens), P49798; Transcreener GDP fluorescence polarization, RGS4-accelerated GTP hydrolysis; 390,000 tested, 0.039% active; active = well fitted inhibition curve with a large enough effect; inconclusive = small, poorly fitted or top-dose-only effect; inactive = no such curve, though single readings can be large or run the other way; also: nearly all actives have a fitted effect of over 75% in size
Target sequence (P49798 whole entry, looked up): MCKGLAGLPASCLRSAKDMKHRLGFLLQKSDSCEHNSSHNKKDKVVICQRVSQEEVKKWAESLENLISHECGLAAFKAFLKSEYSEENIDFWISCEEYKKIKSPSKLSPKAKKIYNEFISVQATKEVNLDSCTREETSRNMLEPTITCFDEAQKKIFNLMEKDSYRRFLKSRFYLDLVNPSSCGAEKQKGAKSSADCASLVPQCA
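MLSMR compounds (23 nl, pin-transferred) preincubated 10 min at room temperature with a 500nM (2x) first reagent, then RGS4 at 900nM (2x) plus Transcreener GDP mix added; fluorescence polarization (620/688 nm) read before and after 90 min at 30 °C.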
uPA surface inh: qHTS for Inhibitors of Cell Surface uPA Generation; cell surface uPA generation assay, qHTS; Potency, µM (highest dose often 38.3 µM), usual class: inhibitors; 330,000 tested, 0.31% active; AID 540303, 2011; active = well fitted inhibition curve with a large enough effect; inconclusive = small, poorly fitted or top-dose-only effect; inactive = no such curve, though single readings can be large or run the other way; tested in mouse RAW 264.7 cells; also: nearly all actives have a fitted effect of over 55% in size
D3 antag: qHTS of D3 Dopamine Receptor Antagonist: qHTS; AID 652054, 2013; max response, negative = inhibition, %; 360,000 tested, 2.5% active; D3R cells, DiscoveRx beta-arrestin luminescence, antagonist mode; active compounds read low; D(3) dopamine receptor (Homo sapiens), P35462; in the data active = max response below about -50%; inconclusive = no clear call, values can overlap the other calls
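Cells plated overnight at 1500 cells/well, then exposed to library compounds with dopamine controls for 90 minutes at 37 degrees C. DiscoveRx reagent added for 30–60 minutes at room temperature; luminescence read, quantitative HTS format.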
A number is an active result; - = inactive; ? = inconclusive; . = not tested or not shown; ! = a repeat was not active; [ ] = another dose, or the depositor's remark.

SMILES	DRD3 agonist	RGS4 inhibitor	uPA surface inh	D3 antag
CCN1C(=O)c2ccccc2S(=O)c2ccc(C(=O)NCCN(CC(C)C)CC(C)C)cc21 (configuration not stated)	-	-	-	-65.4
O=C(c1ccc(Cl)cc1)c1ccc(CN2C(=O)c3ccccc3C2=O)o1	-	-	-	-64
Cc1nc2ccc(NC(=O)c3cc([N+](=O)[O-])cc([N+](=O)[O-])c3Cl)cc2s1	-	?	-	-68
CCn1c2c(c3cc(Br)ccc31)CCC/C2=N\O	36	-	.	-
COCOc1cc(O)c(C(=O)/C=C/c2ccccc2)c(OCOC)c1	-	-	10µM	-
O=C(NCc1ccc(Cl)cc1)c1ccc(CNS(=O)(=O)c2ccc(F)cc2)cc1	-	-	.	.
Cc1ccc(Cn2cc3c(n2)-c2c(oc(C(=O)Nc4ccc(F)cc4F)c2C)CC3)cc1	-	-	.	.
O=C(CN1CCCCC1)Nc1ccc(S(=O)(=O)NC2CCCCC2)cc1	-	-	-	-50.6
OCCCN1CCN(CCCOc2ccccc2-c2ccccc2)CC1	-	-	-	?
O=C(O)c1ccc(-n2c(=O)c3ccccc3c3ccccc3c2=O)cc1	-	-	-	-
CCOC(=O)c1ccccc1NC(=O)CSc1nc2cn(CC)nc2c(=O)n1Cc1ccc(Cl)cc1	-	-	.	.
Cc1ccc(C(c2nnnn2C(C)(C)C)N2CCC(C)CC2)cc1 (configuration not stated)	-	-	-	-52
COc1cc2[nH]c(=O)n(CCCC(=O)N(C)Cc3ccccc3)c(=O)c2cc1OC	-	-	.	.
N#CCc1c(C#N)c(N)nc(N2CCN(Cc3ccc4c(c3)OCO4)CC2)c1C#N	-	?	-	?
O=C(CSc1ccc2c(c1)OCCO2)Nc1ccc(Br)cc1	-	-	-	-63
NCc1cn(Cc2ccccc2)nc1-c1ccccc1	.	-	.	.
CC(C)(C)n1nnnc1CN1CCN(C(c2ccccc2)c2ccccc2)CC1	-	-	-	-
CC(C)C(NS(=O)(=O)c1ccc2c(c1)oc(=O)n2C)C(=O)NCCc1ccc(Cl)cc1 (configuration not stated)	-	-	.	.
O=C(CN1CCCCC1)NNC(=O)c1cccc(Br)c1	-	-	-	-80.3
CCOCCCNC(=O)c1ccc(Cn2c(=S)[nH]c3c([nH]c4ccc(OC)cc43)c2=O)cc1	-	-	-	-
COc1ccc(CCNc2ccc(C(CC(N)=O)NC(=O)c3ccc(Br)cc3)cc2[N+](=O)[O-])cc1 (configuration not stated)	-	-	-	-68
COc1ccc(CCNC(=O)C(=O)NCC(c2cccs2)S(=O)(=O)c2ccccc2)cc1 (configuration not stated)	-	-	.	.
CN1CCN(c2ncnc3c2ncn3[C@H]2CN(Cc3ccc(F)cc3)C[C@@H](CO)O2)CC1	-	.	.	-
COc1ccc(Cl)cc1C=CC=NNS(=O)(=O)c1ccc(C)cc1	-	-	-	-88
COc1ccc(S(N)(=O)=O)cc1C(=O)NCCCN1CCN(c2ccccc2OC)CC1	-	-	-	-92
SMILES	DRD3 agonist	RGS4 inhibitor	uPA surface inh	D3 antag
CCCN(CCC)C(=S)NC(=O)c1ccc(Cl)cc1Cl	-	-	-	-181.6
O=C(NC1CCN(Cc2ccccc2)CC1)c1ccc(Cn2c(=S)[nH]c3ccc(N4CCOCC4)cc3c2=O)cc1	-	-	-	-71
CC(C)(C)n1nnnc1C(c1ccccc1)N1CCN(C/C=C/c2ccccc2)CC1 (configuration not stated)	-	.	.	-57
O=C(Cn1nc(Cc2cccnc2)c2ccccc2c1=O)Nc1ccc(F)c(Cl)c1	39	-	.	.
CCc1cccc(C)c1NC(=O)c1ccc2c(c1)CCN2S(=O)(=O)CC	-	?	.	.
CC1CN(CCCSc2ccc(Cl)cc2)CC(C)O1 (configuration not stated)	-	-	-	-71
O=C(NCCCN1CCN(c2cccc(Cl)c2)CC1)c1nc(-c2ccncc2)no1	-	-	-	-64
Nc1ccc2c3c(cccc13)-c1ccccc1-2	30	-	-	-
Cc1cc(NC(=O)c2ccccc2)n(-c2nc3ccccc3[nH]2)n1	-	-	-	-
Cn1c(=O)cc(SCC(=O)NCCN2CCN(c3ccccc3F)CC2)c2cc(Cl)ccc21	-	-	-	-63
COC(=O)CN1C(=O)CSc2ccc(S(=O)(=O)Nc3cccc(Cl)c3C)cc21	-	-	.	.
Cc1cc2c(C)nc(N/N=C/c3ccc(F)cc3)nc2o1	-	-	-	-56
C#CC(C)(CC)NC(=O)Cn1nnc(-c2ccc(OCc3ccccc3F)cc2)n1 (configuration not stated)	-	-	.	.
COc1ccc(NC(=S)NC(NC(=O)C(C)C)C(Cl)(Cl)Cl)c([N+](=O)[O-])c1 (configuration not stated)	-	-	-	-69
Cc1ccccc1CNC(=O)C(C)n1nc(C)n2c(cc3occc32)c1=O (configuration not stated)	-	-	.	.
COCc1cc(=O)n2[nH]c(C)c(-c3ccc(Cl)cc3)c2n1	-	.	.	-60.5
Cn1c(CSc2nc3ccccc3s2)n[nH]c1=S	-	-	-	-65
O=C(NCCCN1CCN(Cc2ccccc2)CC1)C1CCN(S(=O)(=O)N2CCC3(CC2)OCCO3)CC1	-	-	-	-
COCCOC(=O)c1c(C)nc(SCC(=O)Nc2ccc(C)cc2)c(C#N)c1-c1ccco1	-	-	-	-
COc1ccc(Cn2c(CCC(=O)Nc3ccc(OC)c(Cl)c3)nc3cccnc32)cc1	-	-	.	.
COc1ccc(S(N)(=O)=O)cc1C(=O)NCCCN1CCN(c2cccc(Cl)c2)CC1	-	-	-	-50
CCN1CCN(C(C(=O)NC2CCCCC2)c2ccc(Cl)cc2)CC1 (configuration not stated)	-	-	-	-60
NC(=O)CC(NC(=O)Cc1cccc2ccccc12)c1ccc(NC2CC3CCC2C3)c([N+](=O)[O-])c1 (configuration not stated)	-	-	?	-65
CCOc1ccc(CNC(=O)c2cc3cc(S(=O)(=O)N4CCCCC4)ccc3n2C)cc1	-	-	.	.
CCc1cccc(NC(=O)c2ccc3c(c2)N(Cc2cccc(Cl)c2)C(=O)c2ccccc2S3=O)c1 (configuration not stated)	-	-	.	.
SMILES	DRD3 agonist	RGS4 inhibitor	uPA surface inh	D3 antag
Cc1ccc(Cl)cc1N1CCN(CC(=O)Nc2ccc(CN3CCCCC3)cc2)CC1	-	-	-	-65
COc1ccc2c(c1)/C(=C\c1cccc(/C=C3/C(=O)Nc4ccc(OC)cc43)n1)C(=O)N2	-	?	-	-53
O=C(CN1CCCCC1)Nc1cccc(Br)c1	-	-	-	-63.2
CCCNC(=O)c1ccc2c(=O)c(O)c(-c3ccc(C)cc3)[nH]c2c1	-	-	?	-
C=CC[C@@H](CC(=O)N(CCO)Cc1ccccc1)C(=O)N[C@H](C)COC(=O)[C@@H](CC=C)Cc1ccc(F)cc1	40	-	-	-
Cc1[nH]c(C)c(S(=O)(=O)Nc2cccc(Cl)c2C)c1C(=O)N1CCCC1	-	-	-	-65
